Measured values published in the supplement of paper PMC10681739.

biological target: T1, ETS1 (UniProt P14921); experiment: TF binding intensity (PBM fluorescence), negative control probe (arbitrary fluorescence units); higher = stronger binding
T1 sequence: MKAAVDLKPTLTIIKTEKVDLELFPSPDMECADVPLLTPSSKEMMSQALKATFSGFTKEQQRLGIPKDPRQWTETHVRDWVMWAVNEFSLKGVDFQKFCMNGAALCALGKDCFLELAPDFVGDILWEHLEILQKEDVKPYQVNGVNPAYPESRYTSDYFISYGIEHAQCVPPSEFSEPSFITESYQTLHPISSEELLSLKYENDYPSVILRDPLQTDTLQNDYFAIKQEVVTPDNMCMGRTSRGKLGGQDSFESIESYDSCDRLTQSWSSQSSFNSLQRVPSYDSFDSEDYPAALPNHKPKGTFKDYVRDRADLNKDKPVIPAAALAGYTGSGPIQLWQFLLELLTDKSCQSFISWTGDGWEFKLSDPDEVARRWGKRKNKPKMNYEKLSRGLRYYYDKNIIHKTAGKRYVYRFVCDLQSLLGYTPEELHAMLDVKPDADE
Experimental: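 gcPBM negative-control 36-bp genomic probes lacking TF binding sites. Each was incubated with recombinant human ETS1 or RUNX1 alone and detected by antibody fluorescence. Values are medians over replicate spots (4 spots for the ETS1-RUNX1 arrays, 3 for the ETS1-ETS1 array). The probes sit in constant array flanks that are not printed.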

Sequence | TF binding intensity
ACCTCCCACTTGGCTCCCAGGTGGGTGCAGTGAGGC (protein concentration 10 nM) | 155
GTGTCTGCCTCATTGGCGAAGGCCAGCCTCTGAGCC (protein concentration 10 nM) | 140
CCTATTAAATTCAGATTTGCAGTTTGTTTTTTATCA (protein concentration 10 nM) | 117
ACCTGTGAATAGACTGACCAAATGCAAGCTGGACCA (protein concentration 10 nM) | 111
GAAAACACTAGCGTGACCTCAACAACTAAGATTAAA (protein concentration 1 nM) | 490
CACAATAAAGCCGCAACCGCAGGAGGCAGAAGGGTG (protein concentration 1 nM) | 793
CTTGACAGAGGTATGTGCTAGGATTGAATATGTGGG (protein concentration 10 nM) | 131
TTTTTCTTTTAATTTTTCTTTTTTATTCTATTTTTT (protein concentration 10 nM) | 117
CCAGCCAACCCAAAGACCACACCCCACCACCTCCTC (protein concentration 1 nM) | 491
AGCGGGAGGGAGGCCAGGGAAGGCTGCTGGGGGTCG (protein concentration 10 nM) | 142
CAGGTGGATGACTCAGCTGGAGAACAAAGTGGCTTC (protein concentration 10 nM) | 122
TGGACTATATCAAGTGTGAACGATCATACTTGTTAT (protein concentration 10 nM) | 124
GGTATCGAGCTCGGGGGACTGGGCTGCGGGGGACGT (protein concentration 10 nM) | 264
TTAACCTCTAGAAAAAGTAAATATTCAGCAATAGGA (protein concentration 10 nM) | 103
AGTTCAAAAAAGCCCAAATGCTATAGGGACAACAAC (protein concentration 10 nM) | 148
TCCTCAAAATTAAGGTGCGGTGCCAGGCGCAGTGGC (protein concentration 1 nM) | 374
GATGCTTTTGTCCCACTAGGGCTCGTGCCTTAGTGA (protein concentration 10 nM) | 112
TTATCAAGTGAATCAAGCCATTGTCGGGTCGAAATA (protein concentration 10 nM) | 117
TCTCTCTGCTCTGTGAACTCTAGCTGTCTTGGCTTC (protein concentration 10 nM) | 142
GAGCAGGAGAAAATGTGTCTGAGAAAGAGCTAGGAG (protein concentration 10 nM) | 128

Sequence | TF binding intensity
TGATTTCTTAAGCCAACCTCAAAAAAAAAAAAAGAG (protein concentration 1 nM) | 596
TACTACTATAAAGATGGATACATGTCGTTATACATT (protein concentration 10 nM) | 106
GAAGAGCAGGCCTGGCGTCTGCCCGTGCCAGTGTTT (protein concentration 10 nM) | 102
ATTTGGGTTCCAGCCCGCTAGCCTGCCTTTTCTCAT (protein concentration 10 nM) | 92.9
ATGTTTTCGGTTCTTAGGACCCAGGTGCTCACCACA (protein concentration 10 nM) | 106
ATATATAGTAACCACATGATTAATAATAATAATGCA (protein concentration 10 nM) | 119
CTTGGTGTGTCTGAAGAAAGATCAGAAGGCTGGCAT (protein concentration 10 nM) | 123
TGCCAGGGTGTAATTTTTCCCACTTTCACCTCCTTC (protein concentration 10 nM) | 128
CCCCTCCAGACTCCCCTGACCCAGGGTGGAGGACAT (protein concentration 10 nM) | 161
GCCCATCATTGGAGTCCCTTGGGGGTATCTGGAGCA (protein concentration 10 nM) | 161
AGCAGATCATTTGAGCCTGGGAGGCGCACATGGCAG (protein concentration 10 nM) | 116
TTCTTTGACTCACTATGCGGGTTGGTACATCTGGGG (protein concentration 1 nM) | 476
GAAGTTTCAAGATGTAGTAGTTAAAGTATTAACTTA (protein concentration 10 nM) | 113
CCCTAAGCGCCTGCGCACATTTGCGCATCGCTCTGC (protein concentration 10 nM) | 109
TTATAATACATGTGCAGTATATTTTCTTGAAACTTC (protein concentration 10 nM) | 110
CCCCAGTAGAAGCCACCCAGCCTTTTGTTTGTTTTC (protein concentration 10 nM) | 133
TTATAGCATCTATTTATGTAAATCATATCTCCTTTT (protein concentration 10 nM) | 101
CCGGGCCGCTGCGGGCTCCCCAGCTCCCCACAGATC (protein concentration 10 nM) | 147
AGCCCGGGTGACTTGAGAGTAATTAATGTGCAAAGA (protein concentration 10 nM) | 106
CAGGCAGCATCTGGGGGTGTGTGGGTTTGGCAAGCT (protein concentration 10 nM) | 134
